# Values joined by “and” are separate entries in the source; they are usually repeats but may differ in a detail not shown here. Equal entries are not always repeated. In all, about 330,000 compounds went through this assay and about 700 (0.21%) were called active. The list comes from a sample in which actives are over-represented; it also holds similar structures and randomly drawn compounds. Unmarked numbers belong to inactive results.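 The calls were made as follows: active = OD600 absorbance below the run mean of sample wells minus 3.6 SD, in any replicate (cut at about 0.56 in these data); inactive = the rest.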
# Assay: E. coli growth inhibition, primary screen, OD600 (AID 1053175)
# Details: Escherichia coli growth, OD600, 23 h; hits give low values
row,SMILES,OD600 absorbance
1,CC(C)=CCC[C@](C)(OC1OC(COC2OCC(O)C(O)C2O)C(O)C(O)C1O)C1CC[C@]2(C)C1C(O)CC1[C@@]3(C)CCC(OC4OC(CO)C(O)C(O)C4O)C(C)(C)C3CC[C@]12C (some centres not stated),0.621
2,CC1CN(C(=S)Nc2ccccc2F)CC(C)O1 (configuration not stated),0.662
3,COc1ccc(C=C2N=C(SC)NC2=O)cc1,0.705
4,O=C(Nc1cccc(O)c1)c1ccc(C(=O)c2ccccc2)o1,0.71
5,Cc1ccc2cc(C=NNC(=O)[C@@H]3CCCN3)c(Cl)nc2c1,0.699
6,O=C(COC(=O)c1ccc(F)cc1)NCC1COc2ccccc2O1 (configuration not stated),0.688
7,O=C(O)COc1ccc(C=NNC(=O)c2cccc3ccccc23)cc1,0.692
8,Cc1cc(C)c(C)c(OCC(=O)ON=C(N)c2ccccn2)c1,0.733
9,CCCN1CCn2c3c(c4cc(Br)ccc42)CCCC31 (configuration not stated),0.655
10,Fc1cccc(CCN2CCNCC2Cc2ccccc2)c1 (configuration not stated),0.658
11,Cc1occc1C(=O)NN=Cc1cccc2ccccc12,0.677
12,COc1cccc(C=NNc2nc3ccccc3n3cnnc23)c1,0.749
13,CCc1c(Nc2ccccc2Cl)nc(N)[nH]c1=O,0.475 (active)
14,O=C(O)CC1c2cc(F)ccc2S(=O)(=O)N1Cc1ccccc1 (configuration not stated),0.672
15,CC(=O)Nc1ccc(C(C)=NNC(=O)c2ccc(-c3ccccc3)cc2)cc1,0.685
16,O=C(CO)NN=Cc1cccc(Cl)c1Cl,0.595
17,COc1cc(C(C)=NNC(=O)c2cccc(S(=O)(=O)N3CCCC3)c2)cc(OC)c1OC,0.705
18,Cc1ccc(C=NNC(=O)Cn2cnc3ccccc32)o1,0.676
19,CC1(C)CC2CC(C)(CN2C=Nc2sc3c(c2C#N)CC(C)(C)NC3(C)C)C1 (configuration not stated),0.649

row,SMILES,OD600 absorbance
1,O=C(CCCN1C(=O)CCC1=O)Nc1ccc(Cl)c(C(F)(F)F)c1,0.702
2,O=C(CCNS(=O)(=O)c1ccc(Br)cc1)NCC1CCCO1 (configuration not stated),0.66
3,COc1ccc(C(=O)NN=Cc2ccc(OC)c(CN3CCCc4ccccc43)c2)cc1,0.733
4,Cc1ccc(NCC(=O)NN=Cc2ccc([N+](=O)[O-])o2)cc1,0.564
5,Cc1nnc(NN=Cc2ccccn2)[nH]c1=O,0.466 (active)
6,C[C@]12C(=O)N(c3cccc(F)c3)C(=O)N1C1c3ccccc3OCC1C2c1ccccc1 (some centres not stated),0.707 and 0.703
7,CC1COc2ccccc2N1C(=O)c1ccc(F)cc1 (configuration not stated),0.65
8,CCOC1OC(C(=O)NCc2nc3ccccc3[nH]2)=CC(c2cn(C(C)=O)c3ccccc23)C1CCCO (configuration not stated),0.677 and 0.601
9,CC(/C=C/c1ccccc1)=NNc1nc(C)cc(C)n1,0.667
10,Cc1nnc(NCCO)c2ccccc12,0.66
11,Cc1cc(C)cc(C(=O)NC2C(=O)N3C(C(=O)O)=C(CSc4nnc(C)s4)CSC23)c1 (configuration not stated),0.684
12,CCOC(=O)C1C2COc3ccccc3C2N2C(=O)N(c3cccc(Cl)c3)C(=O)[C@@]12C (some centres not stated),0.65 and 0.728
13,O=C(NN=Cc1cccc2ccccc12)c1cccnc1,0.676
14,CCNC1CC(C)S(=O)(=O)c2sc(S(N)(=O)=O)cc21 (configuration not stated),0.681
15,COC(=O)NN=Cc1c[nH]c2ccccc12,0.738
16,Cc1ccc(CN(Cc2cccnc2)C(=S)Nc2cccc(Cl)c2C)cc1,0.672
17,Cc1c(C=O)c2ccccc2n1CC(=O)O,0.701
18,CCc1c(Nc2ccccc2C)nc(N)[nH]c1=O,0.675
19,OC(CNCC1CCCO1)Cn1c2ccc(Br)cc2c2cc(Br)ccc21 (configuration not stated),0.547 (active)

row,SMILES,OD600 absorbance
1,CC(=NNC(=O)C1CC1)c1ccc(NC(=O)c2ccc(Br)o2)cc1,0.697
2,CN(C)c1ccc(C=NNC(=O)Cn2nnc3ccccc32)cc1,0.725
3,CCN(CC)C(=O)c1[nH]cnc1C(=O)NC(Cc1ccccc1)C(=O)OC(C)(C)C (configuration not stated),0.689
4,Cc1nn(-c2ccccc2)c(C)c1C=NNC(=O)c1cc(-c2cccs2)[nH]n1,0.602
5,CC(C)(C)OC(=O)C1=C(CO)CS[C@@H]2[C@H](NC(=O)Cc3ccccc3)C(=O)N12,0.72
6,COC(=O)[C@]1(Cc2ccccc2)NC(c2ccc(-c3cc(C(C)=O)cs3)cc2)C2C(=O)N(C)C(=O)C21 (some centres not stated),0.738
7,COc1cc(C=NNC(=O)c2ccc3c(c2)OCCO3)c(Br)c(Br)c1O,0.727
8,O=C(Nc1nnc(C2COc3ccccc3O2)o1)c1ccc(F)cc1 (configuration not stated),0.346 (active)
9,COc1cc(C=NNC(=O)c2ccc3c(c2)OCCO3)cc(Br)c1O,0.712
10,Clc1c(OCCCn2ccnc2)ccc2ccccc12,0.49 (active)
11,O=C(O)c1cc2c(o1)CCCC2=NO,0.711
12,CCc1ccc(NC(=O)CC(C)=NNC(=O)OCc2ccc(OC)cc2)cc1,0.657
13,CCn1cc(C(=O)NCCO)c(=O)c2cc(F)c(N3CCN(C)CC3)cc21,0.0485 (active)
14,CCCSc1ccc(C2N[C@@](CC(C)C)(C(=O)OC)C3C(=O)N(CC)C(=O)C23)cc1 (some centres not stated),0.649
15,CCOC(=O)c1ccc(-c2ccc(C=NNC(=O)CN(c3ccccc3Cl)S(C)(=O)=O)o2)cc1,0.728
16,CCn1c(C)nc2cc(C(=O)NN=C(C)c3ccc(N4CCOCC4)cc3)ccc21,0.666
17,COc1ccc(C(=O)ON=C2CCS(=O)(=O)c3sccc32)cc1,0.66
18,O=C(NN=C1CC(c2ccccc2)Oc2ccccc21)c1ccc(O)cc1 (configuration not stated),0.541
19,O=C(CC(O)(C(F)(F)F)C(F)(F)F)Nc1ccc(Cl)c(Cl)c1,0.329 (active)
